APP transl inh = APP translation inhibition; SH-SY5Y APP 5'UTR-luciferase reporter, luminescence; inhibition, % at 2 µM; 0.82% of 190,000 active;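 active means inhibition above a set limit, derived from the sample mean plus 3 SD, cut at about 45% in these data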
aSyn 5UTR inh = 5' untranslated region of α-synuclein, MLPCN primary screen; alpha-synuclein 5'UTR reporter, inhibitor activity; inhibition, % (tested at 7.5 µM); 0.82% of 300,000 active; in the data active means inhibition above about 60%;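 further: H4 neuroglioblastoma cells stably carrying SNCA 5'UTR luciferase fusion; 0% = DMSO wells and 100% = positive control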
IEC-6 tox = kills IEC-6 intestinal cells in KLF5 counter-screen | IEC-6 cytotoxicity, luminescence viability | inhibition, % at 5 µM | 0.78% of 290,000 active | AID 1825;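 further: 0% = plate median of test compound wells and 100% = cytotoxic reference compound wells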
BaF3 parental = counter-screen for JAK2V617F inhibitors: parental Ba/F3 viability inhibitors; CellTiter-Glo ATP luminescence; inhibition, % at 5.6 µM; 1.1% of 220,000 active; AID 1486;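 active means inhibition above a per-campaign cutoff, the mean inhibition of all tested compounds plus 3 SD, cut at about 27% in these data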;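 further: 0% = DMSO wells and 100% = JAK Inhibitor I control wells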
Ba/F3 V617F tox = lowers viability of Ba/F3 cells expressing EpoR and JAK2V617F; ATP luminescence; inhibition, % at 5.6 µM; 1.1% of 220,000 active; AID 1446;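 active means inhibition above the campaign mean plus 3 SD over all tested compounds, cut at about 24% in these data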;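 further: cytokine-independent growth of Ba/F3 cells driven by EpoR plus mutant JAK2; 0% = DMSO-treated cells and 100% = JAK inhibitor I control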
KLF5 inh = inhibitors of KLF5 expression; AID 1700; 0.23% of 290,000 active; inhibition, % at 5 µM; DLD-1 KLF5 promoter-luciferase reporter, luminescence;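 active means inhibition above a per-plate limit of that plate's mean compound inhibition plus 3 SD, cut at about 60% in these data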;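 further: 0% = DMSO wells and 100% = LY294002 at 200 µM; higher means less KLF5 promoter-driven luciferase light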
IEC-6 tox confirm = IEC-6 cytotoxicity, confirmation assay; 63% of 1,900 active; shares compounds with IEC-6 tox; inhibition, % at 5 µM; AID 1907; IEC-6 rat intestinal epithelial viability, luminescence;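 further: 0% = vehicle and 100% = reference cytotoxic drug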
* = called active by the depositor; ? = inconclusive; / = no result shown. This is a sample that favours compounds with a hit; in the whole collection about 2.1% have one here. Unless noted, no stated cut-off is given here; in the data, active means inhibition above about 22%; inactive means the rest.

SMILES | APP transl inh | aSyn 5UTR inh | IEC-6 tox | BaF3 parental | Ba/F3 V617F tox | KLF5 inh | IEC-6 tox confirm
Oc1ccc(Br)cc1CNc1cccc2cccnc12 | / | 12 | 44* | / | / | 5 | 0
CCc1ccc(C(O)(CC(C)C)C(CN2CCOCC2)c2ccccc2)cc1 (stereo unspecified) | / | ? | -5 | / | / | 1 | /
CCNc1oc(/C=C/c2ccc(OCC)cc2)nc1C#N | / | -188 | 52* | / | / | -17 | 36*
Cc1ccccc1NC(=O)c1c2c(nc3ccccc13)CCC2 | 12 | 7 | -3 | 1 | -2 | -14 | /
Cc1ccc(C(=O)c2cc([N+](=O)[O-])ccc2N2CCCCC2)cc1C | 94* | 56 | 58* | 75* | 83* | 3 | 61*
CC(=O)c1cccc(NC(=O)COC(=O)c2n[nH]c3ccccc23)c1 | 0 | -13 | 4 | 8 | 1 | 0 | /
COc1ccc(CNC(=O)Cn2c(=O)n(CCC(=O)N3CCCCC3)c(=O)c3sccc32)cc1 | / | 0 | -6 | / | / | -24 | /
Cc1cccn2c(=O)c3cc(C(=O)NCCc4ccccc4)c(=N)n(Cc4ccco4)c3nc12 | / | -27 | 63* | / | / | 25 | -2
CN(C1=NS(=O)(=O)c2ccccc21)c1ccc(OC(=O)c2ccncc2)cc1 | -5 | 10 | -10 | 5 | 0 | 15 | /
CC(C)(C)c1ccc(C(=O)Nc2ccc(C(=O)N3CCCC3)cc2)cc1 | / | -1 | 2 | / | / | -18 | /
Cc1cc(C)n(/N=C/c2cccs2)c(=O)c1C#N | 0 | -12 | 71* | 2 | 3 | -31 | 5
COC(=O)C1=C(N)OC2=C(C(=O)CC(C)(C)C2)C1c1cc2c(cc1Cl)OCO2 (stereo unspecified) | / | -3 | 1 | / | / | -7 | /
COc1ccc(CCc2nnc(N)s2)cc1OC | / | 33 | -2 | / | / | -1 | /
CCC(CC)C(=O)c1c[nH]c(C(=O)NN)c1 | 88* | 13 | 30* | 13 | 4 | 17 | 6
Cc1cnc(NC(=O)CC(C)c2ccccc2)s1 (stereo unspecified) | / | -196 | 33* | / | / | 28 | 23*
Cc1c(N/N=C(\C#N)C(=O)c2ccccc2)c(=O)n(-c2ccccc2)n1C | 77* | 46 | 39* | 10 | 12 | 37 | 44*
CCOC(=O)C1=C(C)NC(SC)=C(C#N)C1CC(C)C (stereo unspecified) | / | 13 | 70* | 81* | 85* | 52 | 56*
COC(=O)Cn1ncc(N2CC(C)OC(C)C2)c(Cl)c1=O (stereo unspecified) | / | -2 | 5 | / | / | 3 | /
Cc1ccc(-c2cnc(-c3ccncc3)o2)cc1 | -67 | -157 | -12 | 7 | 3 | -57 | /
COc1ccc(CNC(=O)c2nccnc2CO)cc1 | / | -2 | -1 | / | / | -15 | /
COc1cc(/C=N/Nc2snc(SC)c2C#N)cc(OC)c1OC | 8 | 9 | 26* | 5 | 4 | -6 | 49*
CCOc1ccc(Nc2c3ccccc3nc3ccccc23)cc1 | / | -94 | 72* | 68* | 76* | 40 | 44*
COC(=O)C1CCN(C(=O)COC(=O)c2oc3ccc(OC)cc3c2C)CC1 | / | 15 | -2 | / | / | -17 | /
Cc1cccc(Nc2nc(N3CCOCC3)nc(N3CCOCC3)n2)c1 | / | -6 | 64* | / | / | -35 | 37*
COc1cc(CN2CCCC(C(=O)c3ccc4c5c(cccc35)CC4)C2)cc(OC)c1O (stereo unspecified) | 9 | 0 | 4 | 7 | 3 | -8 | /
O=C(O)c1ccc(CS(=O)(=O)c2c(Cl)cccc2Cl)o1 | / | -16 | 4 | / | / | -7 | /
CCOc1ccc(C)cc1S(=O)(=O)n1cnc2ccccc21 | / | -9 | 51* | / | / | 56 | 29*
COc1cc2c(cc1OC)C(c1cccs1)N(C(=O)c1cccnc1)CC2 (stereo unspecified) | 45* | -12 | 46* | 46* | 46* | 40 | 34*
CC(C)(C)OC(=O)NN=C(c1ccc(O)cc1)c1ccc(O)cc1 | / | 12 | -3 | / | / | -11 | /
